The record followed here is PubChem BioAssay (EPA / NIEHS).

The source holds several records for some structures; these can differ, active in one and inactive in another. Activity calls are given as the source filed them. Rule for the calls: active = hit-call score of the fitted dose curve at least 0.9, where 1 is the maximum; inactive = score below 0.9.

Read-out in assay [1]: Interleukin-1 alpha (IL1a), IL1A (gene 3552)
Nature of the assay: BSK_LPS_IL1a: BioMAP Diversity Plus: LPS Assay for Interleukin-1 alpha (IL1a) Biomarker Activity (AID 2283080). The conditions noted are these: primary human HUVEC with PBMC; actives raise or lower the signal. The gist of the method:
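Measured: IL-1 alpha via ELISA at 24 h in LPS-activated human umbilical vein endothelium–PBMC co-culture. Baseline: DMSO, bidirectional fitting.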

Read-out in assay [2]: Monocyte Chemoattractant Protein-1 (MCP1), CCL2 (gene 6347)
Nature of the assay: BSK_LPS_MCP1: BioMAP Diversity Plus: LPS Assay for Monocyte Chemoattractant Protein-1 (MCP1) Biomarker Activity (AID 2283081).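 For AC50: secreted MCP-1 protein quantified by ELISA in culture supernatant.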 Particulars: primary human HUVEC with PBMC; actives raise or lower the signal. The essentials:
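LPS-stimulated HUVEC/PBMC co-culture; chemical, 24 h; MCP-1 by ELISA; bidirectional fit vs DMSO; cytotoxicity via SRB (0.1% stain, 10% TCA fix, 560 nm) in parallel wells.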

A short description of assay [3]: BSK_LPS_PGE2: BioMAP Diversity Plus: LPS Assay for Prostaglandin E2 (PGE2) Biomarker Activity (AID 2283082).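 For AC50: secreted prostaglandin E2 measured by ELISA in LPS-stimulated co-culture.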 The conditions noted are these: primary human HUVEC with PBMC; actives raise or lower the signal. The gist of the method: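 ELISA read-out of PGE2 from human umbilical vein endothelial cells co-cultured with peripheral blood mononuclear cells under LPS, 24 h post-dose. Gain or loss of signal scored relative to DMSO baseline.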

Read-out in assay [4]: Macrophage colony-stimulating factor (MCSF), CSF1 (gene 1435)
Nature of the assay: BSK_LPS_MCSF: BioMAP Diversity Plus: LPS Assay for Macrophage colony-stimulating factor (MCSF) Biomarker Activity (AID 2283083). Particulars: primary human HUVEC with PBMC; actives raise or lower the signal. The gist of the method:
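Compound is added to a human vascular primary co-culture of umbilical vein endothelium and blood mononuclear cells. After 24 h, M-CSF is quantified by ELISA. Signal changes are fitted in both directions against DMSO.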

Read-out in assay [5]: Tissue Factor, F3 (gene 2152)
Briefly: BSK_LPS_TissueFactor: BioMAP Diversity Plus: LPS Assay for Tissue Factor Biomarker Activity (AID 2283084). Particulars: primary human HUVEC with PBMC; actives raise or lower the signal. The essentials: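 In this co-culture system of umbilical vein endothelium with PBMC, stimulated with LPS, cell-surface CD142 is detected by ELISA at 24 h. Endpoint values derive from bidirectional fitting, DMSO serving as baseline.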

Read-out in assay [6]: Tumor necrosis factor (Homo sapiens) (UniProt P01375)
Nature of the assay: BSK_LPS_TNFa: BioMAP Diversity Plus: LPS Assay for Tumour Necrosis Factor alpha (TNFa) Biomarker Activity (AID 2283085).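 For AC50: TNFa protein level quantified by ELISA in the co-culture.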 The conditions noted are these: primary human HUVEC with PBMC; actives raise or lower the signal. The essentials:
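HUVEC/PBMC co-culture, LPS-stimulated; 24 h post-dose; TNFa by ELISA; gain or loss of signal fitted bidirectionally vs DMSO baseline.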

Read-out in assay [7]: Vascular cell adhesion molecule 1 (VCAM1), VCAM1 (gene 7412)
Briefly: BSK_LPS_VCAM1: BioMAP Diversity Plus: LPS Assay for Vascular cell adhesion molecule 1 (VCAM1) Biomarker Activity (AID 2283086). The conditions noted are these: primary human HUVEC with PBMC; actives raise or lower the signal. The gist of the method: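 ELISA read-out of VCAM-1 at 24 h post-dosing in an LPS-driven HUVEC/PBMC primary human co-culture; gain or loss of signal fitted bidirectionally against DMSO baseline. Cytotoxicity tracked in parallel cultures by SRB total-protein staining.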

Read-out in the next assay: CD38, CD38 (gene 952)
Briefly: BSK_SAg_CD38: BioMAP Diversity Plus: SAg Assay for CD38 Biomarker Activity (AID 2283087). The conditions noted are these: primary human HUVEC with PBMC; actives raise or lower the signal. The essentials: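 Measures CD38 on a human endothelial/PBMC co-culture driven by SEB and TSST-1, 24 h after compound exposure, using ELISA with fluorescence detection; DMSO defines baseline for bidirectional curve fitting.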

Read-out in a further assay: CD40, CD40 (gene 958)
Nature of the assay: BSK_SAg_CD40: BioMAP Diversity Plus: SAg Assay for CD40 Biomarker Activity (AID 2283088). Particulars: primary human HUVEC with PBMC; actives raise or lower the signal. The gist of the method:
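Fluorescence ELISA read-out of CD40 from umbilical vein endothelium plus peripheral blood mononuclear cells, sampled 24 h after dosing. Values come from bidirectional curve fitting with DMSO as baseline.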

Read-out in the next assay: CD69, CD69 (gene 969)
Nature of the assay: BSK_SAg_CD69: BioMAP Diversity Plus: SAg Assay for CD69 Biomarker Activity (AID 2283089).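 For AC50: cell surface CD69 protein quantified by ELISA with fluorescence detection.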 Particulars: primary human HUVEC with PBMC; actives raise or lower the signal. The gist of the method: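 HUVEC co-cultured with PBMC were dosed with chemical, and CD69 was measured by ELISA with fluorescence read-out 24 h later. Bidirectional curve fitting used DMSO as negative control and activity baseline.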

Read-out in assay [8]: Monocyte Chemoattractant Protein-1 (MCP1), CCL2 (gene 6347)
Nature of the assay: BSK_SAg_MCP1: BioMAP Diversity Plus: SAg Assay for Monocyte Chemoattractant Protein-1 (MCP1) Biomarker Activity (AID 2283090). The conditions noted are these: primary human HUVEC with PBMC; actives raise or lower the signal. The gist of the method: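 Values derive from bidirectional fitting of ELISA-measured MCP1 against DMSO controls. Readings were taken 24 h after dosing human vascular endothelial cells co-cultured with peripheral blood mononuclear cells under superantigen stimulation.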

Read-out in assay [9]: E-selectin (Homo sapiens) (UniProt P16581)
Nature of the assay: BSK_SAg_Eselectin: BioMAP Diversity Plus: SAg Assay for Eselectin Biomarker Activity (AID 2283091). The conditions noted are these: primary human HUVEC with PBMC; actives raise or lower the signal. The gist of the method: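 Primary human endothelial cells and peripheral blood mononuclear cells were co-cultured and exposed to chemical for 24 hours. E-selectin levels were then quantified by ELISA, with bidirectional curve fitting normalised to DMSO controls.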

Read-out in assay [10]: Monokine induced gamma interferon (MIG), CXCL9 (gene 4283)
Nature of the assay: BSK_SAg_MIG: BioMAP Diversity Plus: SAg Assay for Monokine induced gamma interferon (MIG) Biomarker Activity (AID 2283092). Particulars: primary human HUVEC with PBMC; actives raise or lower the signal. The gist of the method:
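HUVEC plus human PBMC co-culture, chemicals dosed and MIG (CXCL9) quantified by ELISA at 24 h. Bidirectional curve fitting against DMSO as negative control and baseline, so both gain and loss of signal count as activity.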

Assay [11] in a line: BSK_SAg_PBMCCytotoxicity: PBMC Cytotoxicity Assessment in the BioMAP Diversity Plus: SAg Assay (AID 2283093).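 For AC50: PBMC superantigen activated with SEB plus TSST-1 one hour after compound addition.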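 Note: fitted both ways against DMSO so a hit may be loss or gain of signal.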 The conditions noted are these: primary human HUVEC with PBMC. The essentials: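 PBMC viability by Alamar Blue reduction, fluorescence read at 546/580 nm after 6 h dye exposure. Cells were dosed 1 h before SEB plus TSST-1 activation (20 ng/mL final each), then held 90 h; endothelial/PBMC human co-culture.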

Read-out in assay [12]: Interleukin-8 (IL8), CXCL8 (gene 3576)
Briefly: BSK_SAg_IL8: BioMAP Diversity Plus: SAg Assay for Interleukin-8 (IL8) Biomarker Activity (AID 2283094). Particulars: primary human HUVEC with PBMC; actives raise or lower the signal. The essentials: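 HUVEC/PBMC co-culture, 24 h post-dose; IL-8 by ELISA. Gain or loss of signal fitted bidirectionally vs DMSO baseline.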

Assay [13] can be described thus: BSK_SAg_Proliferation: Cell Proliferation Assessment in the BioMAP Diversity Plus: SAg Assay (AID 2283095).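 Note: relative cell number as total protein by SRB absorbance in sub-confluent culture.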 The conditions noted are these: primary human HUVEC with PBMC. The gist of the method:
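HUVEC/PBMC co-culture, 96-well. TCA-fixed (10%), 0.1% SRB stain, A560 at 96 h. Protein content used as viability readout; bidirectional fitting vs DMSO control.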

A short description of assay [14]: BSK_SAg_SRB: Viability Assessment in the BioMAP Diversity Plus: SAg Assay (AID 2283096).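 Note: cells read one day after compound addition; hits may be either gain or loss of signal compared with DMSO.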 Particulars: primary human HUVEC with PBMC. The gist of the method:
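Compounds were added to a human vascular co-culture of umbilical vein endothelium and PBMC. After 24 h, parallel cultures were fixed with 10% TCA, stained with 0.1% sulforhodamine B and read at 560 nm. Gain or loss of signal was fitted relative to DMSO.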

E-selectin (Homo sapiens), sequence (P16581 whole entry, looked up): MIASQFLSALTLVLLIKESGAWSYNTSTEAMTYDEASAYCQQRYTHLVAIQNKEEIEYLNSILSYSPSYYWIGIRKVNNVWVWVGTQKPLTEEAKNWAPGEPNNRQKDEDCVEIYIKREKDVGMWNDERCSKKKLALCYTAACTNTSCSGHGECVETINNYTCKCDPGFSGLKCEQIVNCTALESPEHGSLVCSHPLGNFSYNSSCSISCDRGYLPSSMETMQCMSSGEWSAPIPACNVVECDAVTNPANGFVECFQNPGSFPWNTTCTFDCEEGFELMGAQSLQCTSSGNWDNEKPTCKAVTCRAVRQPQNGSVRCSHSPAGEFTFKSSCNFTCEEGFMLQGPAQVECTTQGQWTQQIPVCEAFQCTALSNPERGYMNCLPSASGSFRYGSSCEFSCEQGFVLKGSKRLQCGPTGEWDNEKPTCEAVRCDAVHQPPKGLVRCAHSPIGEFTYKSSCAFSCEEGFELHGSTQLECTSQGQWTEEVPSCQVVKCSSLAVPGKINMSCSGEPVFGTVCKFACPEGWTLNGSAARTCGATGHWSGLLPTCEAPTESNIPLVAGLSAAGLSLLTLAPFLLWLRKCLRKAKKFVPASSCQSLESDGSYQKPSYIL
Tumor necrosis factor (Homo sapiens), sequence (P01375 whole entry, looked up): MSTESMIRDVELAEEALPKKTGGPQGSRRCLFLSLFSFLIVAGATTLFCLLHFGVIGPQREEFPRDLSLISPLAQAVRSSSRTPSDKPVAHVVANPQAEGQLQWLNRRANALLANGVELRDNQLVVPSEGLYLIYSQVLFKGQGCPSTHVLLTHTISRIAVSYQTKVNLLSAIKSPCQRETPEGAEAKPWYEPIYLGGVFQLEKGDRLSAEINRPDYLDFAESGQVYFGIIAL

For `CCOCN(C(=O)CCl)c1c(C)cccc1CC`, the outcome in assay [1] is “inactive”; in [3], “inactive”; in assay [5], “inactive”; with CD40, CD40 (gene 958) it was “inactive”; in [10], “inactive”; in [11], “inactive”. In assay [12], the outcome was inactive. Besides, the AC50 in [2] is 31.2 µM (active); in assay [4] it was 23.9 µM (active); in [6], 5.13 µM (active); in assay [7], 20 µM (active); with CD38, CD38 (gene 952) it was 27 µM (active); with CD69, CD69 (gene 969), 11.8 µM (active). Moreover, the AC50 is 36 µM (active) in [8], 17.1 µM (active) in assay [9], 27.1 µM (active) in assay [13] and 15.9 µM (active) in [14].

Take `CCN(CC)C(=O)SCc1ccc(Cl)cc1`: the result in assay [1], in assay [2], in [4], in [5], in assay [6] and in assay [7] was inactive. The outcome with CD38, CD38 (gene 952) is “inactive”; with CD40, CD40 (gene 958), “inactive”; in the assay with CD69, CD69 (gene 969) it was “inactive”; in assay [8] it was “inactive”; in assay [9] it was “inactive”; in assay [10], “inactive”. In addition, the result in assay [11], in assay [12], in assay [13] and in assay [14] was inactive. Moreover, the AC50 in assay [3] is 7.03 µM (active).

For `CC1(c2ccc(Oc3ccccc3)cc2)OC(=O)N(Nc2ccccc2)C1=O` (centres undefined), the result in assay [1], in [6] and in assay [11] was inactive. Also, the AC50 in assay [2] is 29.5 µM (active); in [3], 6.92 µM (active); in [4], 20 µM (active); in assay [5], 28.4 µM (active); in [7], 20 µM (active); in the assay with CD38, CD38 (gene 952), 19.9 µM (active). Also, the AC50 is 15.8 µM (active) with CD40, CD40 (gene 958); 20 µM (active) in the assay with CD69, CD69 (gene 969); 19.8 µM (active) in [8]; 15.6 µM (active) in assay [9]; 34.1 µM (active) in assay [10]; 11.8 µM (active) in assay [12]. For the same compound, the AC50 in assay [13] was 16.9 µM (active); in assay [14] it was 30.3 µM (active).

Take `ClC1C(Cl)C(Cl)C(Cl)C(Cl)C1Cl` (centres undefined): the outcome in [1], in assay [2], in assay [3], in assay [4], in assay [5] and in assay [6] was inactive. Besides, the outcome was “inactive” in assay [7]; “inactive” with CD38, CD38 (gene 952); “inactive” with CD40, CD40 (gene 958); “inactive” in the assay with CD69, CD69 (gene 969); “inactive” in [8]; “inactive” in assay [9]. Besides, the outcome in assay [10], in assay [11], in assay [12], in [13] and in assay [14] was inactive. For the same compound, the AC50 in [6] is 13.3 µM (active); in [7] it was 31.3 µM (active).

On to `COC(=O)c1ccccc1S(=O)(=O)NC(=O)Nc1nc(C)nc(OC)n1`, for which the outcome in assay [1], in assay [2], in [3], in [4], in assay [5] and in [6] was inactive. Also, the outcome in assay [7] was “inactive”; in the assay with CD38, CD38 (gene 952) it was “inactive”; with CD40, CD40 (gene 958), “inactive”; in the assay with CD69, CD69 (gene 969), “inactive”; in [8], “inactive”; in [9], “inactive”. In addition, the outcome in assay [10], in [12], in assay [13] and in assay [14] was inactive. The AC50 in assay [11] was 15.5 µM (active).

Consider `Clc1ccccc1-c1nnc(-c2ccccc2Cl)nn1`, for which the result in assay [1], in assay [2], in assay [3], in assay [4], in [5] and in [6] was inactive. In addition, the outcome in [7] was “inactive”; with CD38, CD38 (gene 952) it was “inactive”; with CD40, CD40 (gene 958), “inactive”; with CD69, CD69 (gene 969), “inactive”; in [8], “inactive”; in [9], “inactive”. For the same compound, the outcome in assay [10], in assay [11], in assay [12], in assay [13] and in assay [14] was inactive.

Usually AC50 stands for the concentration at which the activity in the assay is half-maximal.
